Most compounds without a hit are left out; they make up all but 2.2% or so of the library.
NOD2-RIPK2 inh = NOD2-RIPK2 binding disruptors in cells, primary screen, fluorescence, CHO cells, BLA complementation; Receptor-interacting serine/threonine-protein kinase 2 (Homo sapiens), O43353; CCF4 ratio; inhibition, % at 4.98 µM; 360,000 tested, 0.38% active; in the data active = inhibition above about 21%
TLR9-MyD88 inh = inhibitors of TLR9-MyD88 association in cells, primary screen, cell-based, CHO, BLA complementation, fluorescence | Toll-like receptor 9 (Homo sapiens) + Myeloid differentiation primary response protein … | CCF4 FRET ratio | inhibition, % at 4.98 µM | 340,000 tested, 0.21% active;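 active = inhibition above the mean over all tested compounds plus 3 SD, cut at about 21% in these data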
TMEM16A act = TMEM16A chloride channel activators or potentiators, primary screen, cell-based, HTS. HEK293 TMEM16A/YFP-H148Q/I152L, iodide quench fluorescence; active compounds read low. B-score at 10 µM. 340,000 tested, 0.3% active;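 active = fluorescence-ratio B-score plate-corrected deviation score at least 3 library SD below zero, with starting fluorescence score within 5 deviations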;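 also: channel opened by trigger with iodide after compound preincubation; score built on the fluorescence ratio of max minus min over baseline; more negative score means more quench and so TMEM16A activation or potentiation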
Target sequence (Q8BHY3 whole entry, looked up): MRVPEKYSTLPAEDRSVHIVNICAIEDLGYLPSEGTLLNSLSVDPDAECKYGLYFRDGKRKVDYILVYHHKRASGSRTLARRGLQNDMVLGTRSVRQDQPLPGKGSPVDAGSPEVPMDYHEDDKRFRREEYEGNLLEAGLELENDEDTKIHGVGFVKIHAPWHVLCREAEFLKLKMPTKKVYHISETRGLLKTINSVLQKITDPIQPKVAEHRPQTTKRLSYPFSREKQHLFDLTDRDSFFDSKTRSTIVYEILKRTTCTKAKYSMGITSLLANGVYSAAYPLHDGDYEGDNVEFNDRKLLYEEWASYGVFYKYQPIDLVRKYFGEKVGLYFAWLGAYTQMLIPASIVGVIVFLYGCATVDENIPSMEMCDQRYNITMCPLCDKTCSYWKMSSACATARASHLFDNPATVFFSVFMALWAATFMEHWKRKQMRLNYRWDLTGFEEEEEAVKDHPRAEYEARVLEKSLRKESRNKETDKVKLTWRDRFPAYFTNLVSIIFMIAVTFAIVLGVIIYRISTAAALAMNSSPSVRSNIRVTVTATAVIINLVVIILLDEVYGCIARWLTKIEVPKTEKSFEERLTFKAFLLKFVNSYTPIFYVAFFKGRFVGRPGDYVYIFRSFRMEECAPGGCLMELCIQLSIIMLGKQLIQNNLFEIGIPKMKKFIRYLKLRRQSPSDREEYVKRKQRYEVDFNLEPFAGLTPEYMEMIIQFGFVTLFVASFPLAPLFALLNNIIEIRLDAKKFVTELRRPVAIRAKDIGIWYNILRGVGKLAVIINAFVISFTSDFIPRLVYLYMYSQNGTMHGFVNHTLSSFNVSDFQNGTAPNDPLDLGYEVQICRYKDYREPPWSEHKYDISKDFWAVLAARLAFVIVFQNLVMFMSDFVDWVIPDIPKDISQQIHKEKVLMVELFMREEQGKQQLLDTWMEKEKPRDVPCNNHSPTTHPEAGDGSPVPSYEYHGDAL
GRK2 inh = compounds blocking aptamer binding on GRK2 – biochemical, human GRK2, bead flow cytometry, HTS, primary screen. FAM-aptamer displacement from GRK2. Beta-adrenergic receptor kinase 1 (Homo sapiens), P25098. AID 488847, 2010. inhibition of aptamer binding, % at 10 µM. 330,000 tested, 0.59% active;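 active = inhibition of aptamer binding above 40%, roughly 3 SD of noise, on plates passing a quality check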;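 also: median bead fluorescence of bound FAM aptamer so fluorescent compounds give negative values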
TLR4 MyD88 comp = inhibitors of TLR4-MyD88 association in cells, primary screen, cell-based, HeLa CL3-4, BLA complementation, FRET ratio. HeLa CL3-4 TLR4/MyD88 BLA complementation. inhibition, % at 8.4 µM. 200,000 tested, 0.18% active. AID 861, 2007; in the data active = inhibition above about 25%
ANO1 block = TMEM16A chloride channel inhibitors, primary screen, cell-based, HTS; HEK293 TMEM16A/YFP iodide influx fluorescence, ionomycin; 310,000 tested, 1.2% active; normalized B-score (activity score, 25-100; higher = stronger inhibition) at 10 µM; Anoctamin-1 (Mus musculus), Q8BHY3; AID 588511, 2011;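 active = ratio plate-corrected score three or more library SD toward inhibition, starting fluorescence score within five deviations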;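 also: score derived from kinetic fluorescence span divided by baseline fluorescence per well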
NOD2 RIPK2 conf = NOD2-RIPK2 binding disruptors, retest, confirmation, fluorescence, CHO cells, BLA complementation, triplicate. AID 624370, 2012. 1,200 tested, 70% active. shares compounds with NOD2-RIPK2 inh. inhibition, % at 4.98 µM. CCF4 FRET;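 active = mean inhibition across replicates above a set limit taken from the earlier primary screen, cut at about 21% in these data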
BLA counter = counter-screen for NOD2-RIPK2 interaction inhibitors: BLA reporter | shares compounds with NOD2-RIPK2 inh | AID 624371 | 1,200 tested, 57% active | CHO BLA reporter, CCF4 FRET ratio, counterscreen | inhibition, % at 4.98 µM;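 active = mean inhibition above the low-control mean inhibition plus three low-control SD, cut at about 11% in these data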
Large screens that a line does not name were inactive (follow-up assays come after a bar, where shown).

O=C(NCc1ccccc1)C(c1ccccc1)n1c(=O)c(-c2cc3ccccc3[nH]2)nc2ccccc21 (centres undefined)	NOD2-RIPK2 inh 47.8 (no result: TLR9-MyD88 inh, TMEM16A act, GRK2 inh, TLR4 MyD88 comp, ANO1 block) | NOD2 RIPK2 conf 43.9 | BLA counter 64.9
COc1cc(C(=O)NC23CC4CC(CC(C4)C2)C3)cc(OC)c1OC	none (no result: TLR4 MyD88 comp)
Cc1ccc(S(=O)(=O)N(C)CC(=O)OCC(=O)NC(=O)NC(C)C)cc1	none (no result: TLR4 MyD88 comp)
CCN(CC(=O)Nc1c(F)cccc1F)C(=O)c1ccc(S(=O)(=O)N2CCCC2)cc1	none (no result: TLR4 MyD88 comp)
O=C1N/C(=C/c2ccc(N3CCOCC3)o2)C(=O)N1c1ccccc1	NOD2-RIPK2 inh 40 | NOD2 RIPK2 conf inactive | BLA counter inactive
O=[N+]([O-])c1ccc(N/N=C/c2ccccc2O)cc1	NOD2-RIPK2 inh 26.8 (no result: TLR4 MyD88 comp) | NOD2 RIPK2 conf 37.7 | BLA counter 34.7
Cc1ccc(S(=O)(=O)N2CC3C(=O)C[C@@H](c4ccccc4)N(S(=O)(=O)c4cccc(Cl)c4)C3CC2c2ccccc2)cc1 (some centres undefined)	none (no result: TLR9-MyD88 inh, TMEM16A act, GRK2 inh, TLR4 MyD88 comp, ANO1 block)
NS(=O)(=O)c1cccc(NC(=O)CSc2nc3nc(-c4cccs4)cc(C(F)(F)F)c3c(=O)[nH]2)c1	none (no result: TLR4 MyD88 comp)
CCCCCCNCc1c(F)cccc1Cl	none
CC(Sc1nnc2ccccn12)C(=O)Nc1ccc2c(c1)OCO2 (centres undefined)	none
O=C(NCc1ccccc1)C(c1cc2ccccc2o1)n1c(=O)c(-c2cc3ccccc3[nH]2)nc2ccccc21 (centres undefined)	NOD2-RIPK2 inh 50.6 (no result: TLR9-MyD88 inh, TMEM16A act, GRK2 inh, TLR4 MyD88 comp, ANO1 block) | NOD2 RIPK2 conf 46.3 | BLA counter 67.3
O=[N+]([O-])c1ccc(S(=O)(=O)c2ccccc2)nc1	NOD2-RIPK2 inh 77.8 (no result: TLR4 MyD88 comp) | NOD2 RIPK2 conf 53.6 | BLA counter 13.1
CCO[C@H]1OC(C(=O)N2CCN(Cc3ccc4c(c3)OCO4)CC2)=C[C@@H](c2csc3ccccc23)[C@@H]1CCCO	NOD2-RIPK2 inh 22.5 | NOD2 RIPK2 conf inactive | BLA counter inactive
Cc1oc(-c2ccc(Cl)cc2)nc1CN1CCCC(C(=O)NC2CC2)C1 (centres undefined)	none (no result: TLR4 MyD88 comp)
O=C(NCc1ccccc1)C(C1CC1)n1c(=O)c(-c2cc3ccccc3[nH]2)nc2ccccc21 (centres undefined)	NOD2-RIPK2 inh 45.2 (no result: TLR9-MyD88 inh, TMEM16A act, GRK2 inh, TLR4 MyD88 comp, ANO1 block) | NOD2 RIPK2 conf 42.1 | BLA counter 63.9
Cc1ccc(NC(=S)NNc2ncc(C(F)(F)F)cc2Cl)cc1	none
O=[N+]([O-])/C=C/c1cn(Cc2ccc(Cl)cc2)c2ccccc12	NOD2-RIPK2 inh 21 | NOD2 RIPK2 conf 38 | BLA counter inactive
COc1cc2ccc(=O)oc2cc1O	NOD2-RIPK2 inh 29.6 (no result: TLR4 MyD88 comp) | NOD2 RIPK2 conf inactive | BLA counter 38.5
CC1(C)CC(=O)/C(=C(\O)c2ccccc2)C(=NCCO)C1	none
O=C(CCCc1ccccc1)NCCS(=O)(=O)N1CCN(c2ccc(F)cc2)CC1	none (no result: TLR4 MyD88 comp)
CCO[C@H]1OC(C(=O)NCc2ccccc2)=C[C@@H](c2ccc(Br)cc2)[C@@H]1CCCO	NOD2-RIPK2 inh 29 | NOD2 RIPK2 conf inactive | BLA counter inactive
O=C1CCCCCC[C@@H](O)[C@H](O)C[C@H](c2ccccc2)O1	none (no result: TLR9-MyD88 inh, TMEM16A act, GRK2 inh, TLR4 MyD88 comp, ANO1 block)
Cc1ccc(S(=O)(=O)SCCCSS(=O)(=O)c2ccc(C)cc2)cc1	NOD2-RIPK2 inh 36 (no result: GRK2 inh, TLR4 MyD88 comp, ANO1 block) | NOD2 RIPK2 conf 43 | BLA counter inactive
N#CN1C2CCC1CC(O)(c1ccccc1)C2 (centres undefined)	none (no result: TLR9-MyD88 inh, TMEM16A act, GRK2 inh, TLR4 MyD88 comp, ANO1 block)
O=C(Nc1c(F)cc(F)cc1Br)c1cc(-c2ccco2)on1	none
CCOc1ccc(N2C(=O)CN=C2Nc2ccccc2F)cc1	none
CCOC(=O)C(CC(=O)O)NCc1ccco1 (centres undefined)	none (no result: TLR4 MyD88 comp)
O=C1Nc2ccccc2C1(O)Cc1ccccn1 (centres undefined)	NOD2-RIPK2 inh 24 (no result: TLR4 MyD88 comp) | NOD2 RIPK2 conf inactive | BLA counter inactive
Cc1cc(-c2ccco2)c(C#N)c2nc3ccccc3n12	NOD2-RIPK2 inh 22 | NOD2 RIPK2 conf inactive | BLA counter 15
C=C1C(=O)OC2CC1C(OC(C)=O)CC(C)=CCCC(C)=CCCC2(C)O (centres undefined)	none (no result: TLR9-MyD88 inh, TMEM16A act, GRK2 inh, TLR4 MyD88 comp, ANO1 block)
COc1cc(OC)cc(C2=Cc3ccccc3C(CC(=O)c3ccco3)N2c2ccc(-c3ccc(C(N)=O)cc3)cc2)c1 (centres undefined)	none (no result: TLR9-MyD88 inh, TMEM16A act, GRK2 inh, TLR4 MyD88 comp, ANO1 block)
O=C(NC1CCCCC1)C(C1CC1)n1c(=O)c(-c2cc3ccccc3[nH]2)nc2ccccc21 (centres undefined)	NOD2-RIPK2 inh 44.0 (no result: TLR9-MyD88 inh, TMEM16A act, GRK2 inh, TLR4 MyD88 comp, ANO1 block) | NOD2 RIPK2 conf 38.3 | BLA counter 63.7
Cc1ccc(C2C=C(c3ccccc3OC(F)F)Nc3ncnn32)cc1 (centres undefined)	NOD2-RIPK2 inh 29.9 | NOD2 RIPK2 conf 26.6 | BLA counter 30.6
Cc1ccc(S(=O)(=O)c2ccc([N+](=O)[O-])cn2)cc1	NOD2-RIPK2 inh 70.5 (no result: TLR4 MyD88 comp) | NOD2 RIPK2 conf 54.1 | BLA counter inactive
CC(C)c1nnc(NC(=O)CCS(=O)(=O)c2nc(-c3cccs3)cc(C(F)(F)F)n2)s1	NOD2-RIPK2 inh 40.9 | NOD2 RIPK2 conf inactive | BLA counter inactive
COc1ccc(CC(=O)Nc2oc(-c3ccccc3)c(-c3ccccc3)c2C#N)cc1OC	none
CSCCC(C(=O)NCc1ccccc1)n1c(-c2ccc3c(c2)CCO3)nc2ccccc21 (centres undefined)	none (no result: TLR9-MyD88 inh, TMEM16A act, GRK2 inh, TLR4 MyD88 comp, ANO1 block)
O=C(/C=C/c1cc(Br)ccc1O)c1ccco1	NOD2-RIPK2 inh 21.0 (no result: TLR4 MyD88 comp) | NOD2 RIPK2 conf inactive | BLA counter inactive
CCOc1ccc2c(c1)c(=O)c(S(=O)(=O)c1ccc(CC)cc1)cn2C	none (no result: TLR4 MyD88 comp)
O=C(C(Br)=Cc1ccccc1)c1ccccc1	NOD2-RIPK2 inh 33 (no result: GRK2 inh, TLR4 MyD88 comp, ANO1 block) | NOD2 RIPK2 conf 65 | BLA counter 22
CCOC(=O)c1cocc1C(=O)O	none (no result: GRK2 inh, TLR4 MyD88 comp, ANO1 block)
COc1ccc(C2=CC(=O)N(Nc3ccccc3)C2=O)cc1	NOD2-RIPK2 inh 42 (no result: TLR9-MyD88 inh, TMEM16A act) | NOD2 RIPK2 conf 55 | BLA counter inactive
CCN(CC)c1ccc2cc(C(=O)c3cccs3)c(=O)oc2c1	none (no result: TLR9-MyD88 inh, TMEM16A act, GRK2 inh, TLR4 MyD88 comp, ANO1 block)
COc1ccc(NC(=O)COC(=O)c2ccco2)c([N+](=O)[O-])c1	none
NNc1nc2ccc(F)cc2s1	NOD2-RIPK2 inh 29.9 | NOD2 RIPK2 conf inactive | BLA counter inactive

Screening data deposited in PubChem by several laboratories.
